What all share (settings): modulator concentration 10 µM
Test [1] deals with RAW-Dual (murine macrophage reporter line). Nature of the test: NF-kB reporter (SEAP) activity fold change vs agonist alone; higher = enhanced NF-kB activity. The method in brief: (§1)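 RAW-Dual murine macrophage reporter cells were plated at 50 000 per well in 384-well plates, pin-transferred compound to 10 μM final, and pre-incubated for 1 hour at 37 °C before a PRR agonist was added and the cells incubated overnight. NF-κB activity was read from supernatant SEAP with QUANTI-Blue at 620 nm absorbance, and IRF activity from Lucia luciferase with QUANTI-Luc by luminescence. Each signal was expressed as fold change by dividing by the mean agonist-only control on the same plate. Two replicate plates were averaged, with errors obtained by propagation.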

Test [2] has the same test system. Nature of the test: IRF reporter (Lucia luciferase) activity fold change vs agonist alone; higher = enhanced IRF activity. The method in brief:
as §1

Test [3] shares this test system. Kind of test: viability score (confluency relative to resting cells, overnight) (fraction); higher = more viable, active = viable (0.7 or more). The method in brief:
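RAW-Dual macrophages in 384-well plates were treated overnight with compound at 10 μM final. IncuCyte imaging recorded confluency, and IncuCyte software built two confluency masks across every imaged well. The viability score expresses confluency relative to resting cells and was judged against a cutoff, which a compound met only if both masks exceeded 70% of resting cells.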

[4] abbreviates: agonist: CpG ODN 1826 0.5 ug/mL.

± gives the standard deviation.

For `Cc1ccc(-c2cc(-c3ccccc3)nc(NN=Cc3ccc(Br)cc3)n2)cc1`, the NF-kB reporter in test [1] (setting [4]) was determined as 0.976 ± 0.18; in test [1] (agonist: LPS 0.1 ug/mL), 1.08 ± 0.084; in test [1] (agonist: MPLA […]), 1.01 ± 0.12. For the same compound, the IRF reporter in test [2] (agonist: 3'3'-cGAMP 10 ug/mL) stood at 1.11 ± 0.031; in test [2] (agonist: LPS 0.1 ug/mL), 1.07 ± 0.1; in test [2] (agonist: MPLA […]) it was 1.4 ± 0.21. Also, the viability score in test [3] is 0.997 (active).

Regarding `c1cc2c3c(cccc3c1)-c1nc3ccccc3nc1-2`, the results for the NF-kB reporter in test [1] (setting [4]), in test [1] (agonist: LPS 0.1 ug/mL) and in test [1] (agonist: MPLA […]) were 0.993 ± 0.17, 1.09 ± 0.13 and 1.02 ± 0.095, respectively. Besides, the IRF reporter in test [2] (agonist: 3'3'-cGAMP 10 ug/mL) was determined as 0.984 ± 0.026; in test [2] (agonist: LPS 0.1 ug/mL), 1.32 ± 0.15; in test [2] (agonist: MPLA […]), 1.59 ± 0.3. The viability score in test [3] is 1.01 (active).

Consider `O=C(Cc1ccc(NC(=O)c2ccc(OC(F)(F)F)cc2)cc1)NCC(F)(F)F`, for which the NF-kB reporter was 1.22 ± 0.094 in test [1] (setting [4]), 1.04 ± 0.12 in test [1] (agonist: LPS 0.1 ug/mL) and 0.994 ± 0.031 in test [1] (agonist: MPLA […]). Moreover, the IRF reporter was found to be 0.984 ± 0.055 in test [2] (agonist: 3'3'-cGAMP 10 ug/mL), 1.03 ± 0.077 in test [2] (agonist: LPS 0.1 ug/mL) and 1.04 ± 0.18 in test [2] (agonist: MPLA […]). The viability score in test [3] is 0.999 (active).

As for `O=C(CCCCCl)NN1c2ccccc2CCc2ccccc21`, the NF-kB reporter in test [1] (setting [4]) turned out to be 1.18 ± 0.19; in test [1] (agonist: LPS 0.1 ug/mL), 0.984 ± 0.11; in test [1] (agonist: MPLA […]) it was 1.09 ± 0.084. Besides, the figures for the IRF reporter in test [2] (agonist: 3'3'-cGAMP 10 ug/mL), in test [2] (agonist: LPS 0.1 ug/mL) and in test [2] (agonist: MPLA […]) were 0.835 ± 0.022, 1.18 ± 0.14 and 1.25 ± 0.29, respectively. The viability score in test [3] is 1.01 (active).

Take `CCC(=O)Nc1ccc(S(=O)(=O)N2CCCC(Cc3nc(C4CC4)no3)C2)c(C)c1` (stereo unspecified): the NF-kB reporter in test [1] (setting [4]) worked out at 0.885 ± 0.062; in test [1] (agonist: LPS 0.1 ug/mL) it was 0.986 ± 0.1; in test [1] (agonist: MPLA […]) it was 1.01 ± 0.065. For the same compound, the figures for the IRF reporter in test [2] (agonist: 3'3'-cGAMP 10 ug/mL), in test [2] (agonist: LPS 0.1 ug/mL) and in test [2] (agonist: MPLA […]) were 0.88 ± 0.048, 1.21 ± 0.26 and 1.38 ± 0.51, respectively. Also, the viability score in test [3] is 0.961 (active).

In the case of `CCN(CC)c1ccc(C=C(C#N)C#N)c(OC(C)=O)c1`, the results for the NF-kB reporter in test [1] (setting [4]), in test [1] (agonist: LPS 0.1 ug/mL) and in test [1] (agonist: MPLA […]) were 1.07 ± 0.064, 0.895 ± 0.065 and 0.884 ± 0.057, respectively. For the same compound, the IRF reporter amounted to 0.76 ± 0.034 in test [2] (agonist: 3'3'-cGAMP 10 ug/mL), 0.995 ± 0.069 in test [2] (agonist: LPS 0.1 ug/mL) and 0.977 ± 0.12 in test [2] (agonist: MPLA […]). The viability score in test [3] is 1.01 (active).

`CCN1C(=O)C(=Cc2cc(Br)ccc2OCCOc2ccccc2Cl)SC1=S`: the NF-kB reporter is 0.714 ± 0.064 in test [1] (setting [4]), 0.899 ± 0.11 in test [1] (agonist: LPS 0.1 ug/mL) and 1.1 ± 0.096 in test [1] (agonist: MPLA […]). The IRF reporter in test [2] (agonist: 3'3'-cGAMP 10 ug/mL) was determined as 0.982 ± 0.057; in test [2] (agonist: LPS 0.1 ug/mL), 1.14 ± 0.086; in test [2] (agonist: MPLA […]), 1.18 ± 0.12. Besides, the viability score in test [3] is 1.02 (active).

For `Cc1cc(C)n(CC2CCN(Cc3ccc(Br)cc3)CC2)n1`, the figures for the NF-kB reporter in test [1] (setting [4]), in test [1] (agonist: LPS 0.1 ug/mL) and in test [1] (agonist: MPLA […]) were 0.933 ± 0.049, 0.745 ± 0.063 and 0.74 ± 0.049, respectively. Moreover, the IRF reporter turned out to be 0.913 ± 0.05 in test [2] (agonist: 3'3'-cGAMP 10 ug/mL), 1.19 ± 0.21 in test [2] (agonist: LPS 0.1 ug/mL) and 1.27 ± 0.39 in test [2] (agonist: MPLA […]). Further, in test [3], the viability score was 0.626 (inactive).

Turning to `O=S1(=O)N=C(SCc2ccccc2)Nc2ccc(Cl)cc21`, the results for the NF-kB reporter in test [1] (setting [4]), in test [1] (agonist: LPS 0.1 ug/mL) and in test [1] (agonist: MPLA […]) were 0.76 ± 0.059, 0.913 ± 0.067 and 1.16 ± 0.11, respectively. For the same compound, the IRF reporter in test [2] (agonist: 3'3'-cGAMP 10 ug/mL) is 0.718 ± 0.074; in test [2] (agonist: LPS 0.1 ug/mL), 1.08 ± 0.12; in test [2] (agonist: MPLA […]), 1.11 ± 0.3. For the same compound, the viability score in test [3] is 1.02 (active).

`CC(C)(O)c1ccccc1CC[C@@H](SCC1(CC(=O)O)CC1)c1cccc(/C=C/c2ccc3ccc(Cl)cc3n2)c1` [Prestw-1189]: the results for the NF-kB reporter in test [1] (setting [4]), in test [1] (agonist: LPS 0.1 ug/mL) and in test [1] (agonist: MPLA […]) were 1.1 ± 0.084, 0.765 ± 0.056 and 1.04 ± 0.098, respectively. For the same compound, the results for the IRF reporter in test [2] (agonist: 3'3'-cGAMP 10 ug/mL), in test [2] (agonist: LPS 0.1 ug/mL) and in test [2] (agonist: MPLA […]) were 1.05 ± 0.048, 1.27 ± 0.16 and 1.41 ± 0.34, respectively. In addition, the viability score in test [3] is 0.881 (active).

Regarding `CCOc1ccc(C=NNc2nc(C)cs2)c(O)c1`, the NF-kB reporter in test [1] (setting [4]) amounted to 0.949 ± 0.087; in test [1] (agonist: LPS 0.1 ug/mL), 0.965 ± 0.13; in test [1] (agonist: MPLA […]) it was 1.03 ± 0.073. Also, the values for the IRF reporter in test [2] (agonist: 3'3'-cGAMP 10 ug/mL), in test [2] (agonist: LPS 0.1 ug/mL) and in test [2] (agonist: MPLA […]) were 0.624 ± 0.024, 0.988 ± 0.069 and 0.981 ± 0.15, respectively. Also, the viability score in test [3] was 0.999 (active).

For the compound `O=S(=O)(NCc1ccc(-c2cccnc2)nc1)c1ccc(OC(F)(F)F)cc1`, the NF-kB reporter was determined as 0.947 ± 0.068 in test [1] (setting [4]), 1.01 ± 0.091 in test [1] (agonist: LPS 0.1 ug/mL) and 0.873 ± 0.058 in test [1] (agonist: MPLA […]). Also, the IRF reporter in test [2] (agonist: 3'3'-cGAMP 10 ug/mL) amounted to 0.961 ± 0.054; in test [2] (agonist: LPS 0.1 ug/mL), 1.09 ± 0.066; in test [2] (agonist: MPLA […]) it was 1.16 ± 0.11. In addition, the viability score in test [3] was 1.01 (active).

For `Cc1ccc(Sc2cc(Sc3ccc(C)cc3)c3noc4c3c2C(=O)c2ccccc2-4)cc1`, the figures for the NF-kB reporter in test [1] (setting [4]), in test [1] (agonist: LPS 0.1 ug/mL) and in test [1] (agonist: MPLA […]) were 0.971 ± 0.078, 1.03 ± 0.075 and 0.957 ± 0.09, respectively. In addition, the figures for the IRF reporter in test [2] (agonist: 3'3'-cGAMP 10 ug/mL), in test [2] (agonist: LPS 0.1 ug/mL) and in test [2] (agonist: MPLA […]) were 0.959 ± 0.052, 1.28 ± 0.21 and 1.49 ± 0.38, respectively. For the same compound, in test [3], the viability score is 1.01 (active).

Take `COC(=O)C=C1SC(Nc2ccc(Cl)c(Cl)c2)=NC1=O`: the NF-kB reporter in test [1] (setting [4]) was found to be 1.13 ± 0.081; in test [1] (agonist: LPS 0.1 ug/mL), 0.966 ± 0.091; in test [1] (agonist: MPLA […]) it was 0.968 ± 0.035. Further, the IRF reporter in test [2] (agonist: 3'3'-cGAMP 10 ug/mL) was 0.988 ± 0.11; in test [2] (agonist: LPS 0.1 ug/mL), 0.982 ± 0.11; in test [2] (agonist: MPLA […]), 0.966 ± 0.23. For the same compound, in test [3], the viability score is 0.994 (active).

For `COc1ccccc1OCC(=O)NCC1CCN(C(C)C)CC1`, the NF-kB reporter stood at 1.12 ± 0.062 in test [1] (setting [4]), 1.07 ± 0.099 in test [1] (agonist: LPS 0.1 ug/mL) and 0.92 ± 0.049 in test [1] (agonist: MPLA […]). Also, the IRF reporter in test [2] (agonist: 3'3'-cGAMP 10 ug/mL) came out at 1.09 ± 0.099; in test [2] (agonist: LPS 0.1 ug/mL), 1.13 ± 0.21; in test [2] (agonist: MPLA […]), 1.05 ± 0.34. In test [3], the viability score was 0.991 (active).

Regarding `OCCN1CCN(CCCN2c3ccccc3C=Cc3ccccc32)CC1` [Prestw-1456], the NF-kB reporter in test [1] (setting [4]) was 0.862 ± 0.066; in test [1] (agonist: LPS 0.1 ug/mL), 1 ± 0.082; in test [1] (agonist: MPLA […]), 1.37 ± 0.053. The figures for the IRF reporter in test [2] (agonist: 3'3'-cGAMP 10 ug/mL), in test [2] (agonist: LPS 0.1 ug/mL) and in test [2] (agonist: MPLA […]) were 0.807 ± 0.029, 1.06 ± 0.049 and 1.49 ± 0.18, respectively. The viability score in test [3] was 0.904 (active).

As for `O=c1cccnn1CC1CN(c2ncc(Br)cn2)C1`, the values for the NF-kB reporter in test [1] (setting [4]), in test [1] (agonist: LPS 0.1 ug/mL) and in test [1] (agonist: MPLA […]) were 1.04 ± 0.32, 1.08 ± 0.072 and 1.07 ± 0.096, respectively. The values for the IRF reporter in test [2] (agonist: 3'3'-cGAMP 10 ug/mL), in test [2] (agonist: LPS 0.1 ug/mL) and in test [2] (agonist: MPLA […]) were 0.964 ± 0.044, 0.966 ± 0.17 and 1.05 ± 0.23, respectively. Besides, in test [3], the viability score is 1 (active).

Turning to `CC1=CC(C)C2(COC(c3cccnc3)OC2)C(C)C1` (stereo unspecified), the figures for the NF-kB reporter in test [1] (setting [4]), in test [1] (agonist: LPS 0.1 ug/mL) and in test [1] (agonist: MPLA […]) were 0.876 ± 0.067, 0.788 ± 0.12 and 0.695 ± 0.065, respectively. Moreover, the IRF reporter turned out to be 0.967 ± 0.033 in test [2] (agonist: 3'3'-cGAMP 10 ug/mL), 1.15 ± 0.18 in test [2] (agonist: LPS 0.1 ug/mL) and 1.1 ± 0.19 in test [2] (agonist: MPLA […]). Moreover, in test [3], the viability score is 0.388 (inactive).

The values above are taken from the supplement of paper PMC10646978.
